Test results: PubChem BioAssay AID1159580 (chemical genetic matrix, 2015)
About 2,000 (36%) of roughly 5,500 compounds were called active. About 18% were inconclusive and are not listed. Some of the results follow. Values without a mark were called inactive. Rule as the data show it: active = normalized growth mostly below about 0.91 (no sharp cut-off); inconclusive = no clear call, values can overlap the other calls; inactive = mostly above about 0.92.

Test: chemical genetic growth profiling, strain panel (AID 1159580);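 also: tested at 20 µM; growth read once vehicle control cultures reached saturation at 30 °C; 1 = growth at the plate median or of vehicle wells; lower values mean less growth of the strain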
Conditions: growth OD

## CC1CCCC(C)N1NC(=O)c1ccc(Cl)c(S(N)(=O)=O)c1 (stereo unspecified)
S. cerevisiae deletion strains, locus YKL009W, strain mrt4, stronger effect = lower value
  normalized growth: 0.973
S. cerevisiae deletion strains, locus YKL068W, stronger effect = lower value
  normalized growth: 0.992
S. cerevisiae deletion strains, locus YKL085W, strain MDH1 (second series), stronger effect = lower value
  normalized growth: 0.987
S. cerevisiae deletion strains, locus YKL085W, strain MDH1, stronger effect = lower value
  normalized growth: 0.987
S. cerevisiae deletion strains, locus YKL160W, strain elf1, stronger effect = lower value
  normalized growth: 0.995
S. cerevisiae deletion strains, locus YKL190W, strain CNB1, stronger effect = lower value
  normalized growth: 0.99
S. cerevisiae deletion strains, locus YKR001C, strain vps1, stronger effect = lower value
  normalized growth: 1
S. cerevisiae deletion strains, locus YKR026C, strain gcn3, stronger effect = lower value
  normalized growth: 0.999
S. cerevisiae deletion strains, locus YKR091W, strain srl3, stronger effect = lower value
  normalized growth: 1.02
S. cerevisiae deletion strains, locus YLL001W, strain dnm1, stronger effect = lower value
  normalized growth: 1.01
S. cerevisiae deletion strains, locus YLL026W, stronger effect = lower value
  normalized growth: 1.02
S. cerevisiae deletion strains, locus YLL041C, strain sdh2, stronger effect = lower value
  normalized growth: 0.998
S. cerevisiae deletion strains, locus YLR027C, strain aat2, stronger effect = lower value
  normalized growth: 1.03
S. cerevisiae deletion strains, locus YLR039C, strain RIC1, stronger effect = lower value
  normalized growth: 0.989
S. cerevisiae deletion strains, locus YLR058C, strain SHM2, stronger effect = lower value
  normalized growth: 0.99
S. cerevisiae deletion strains, locus YLR102C, strain apc9, stronger effect = lower value
  normalized growth: 0.996
S. cerevisiae deletion strains, locus YLR113W, strain HOG1, stronger effect = lower value
  normalized growth: 0.993
S. cerevisiae deletion strains, locus YLR221C, strain rsa3, stronger effect = lower value
  normalized growth: 1.04
S. cerevisiae deletion strains, locus YLR258W, strain gsy2, stronger effect = lower value
  normalized growth: 0.998
S. cerevisiae deletion strains, locus YLR262C, strain YPT6 (second series), stronger effect = lower value
  normalized growth: 1.01
S. cerevisiae deletion strains, locus YLR262C, strain YPT6, stronger effect = lower value
  normalized growth: 0.997
S. cerevisiae deletion strains, locus YLR268W, strain sec22, stronger effect = lower value
  normalized growth: 0.933
S. cerevisiae deletion strains, locus YLR320W, strain mms22, stronger effect = lower value
  normalized growth: 1.02
S. cerevisiae deletion strains, locus YLR330W, strain CHS5, stronger effect = lower value
  normalized growth: 0.989
S. cerevisiae deletion strains, locus YLR342W, strain FKS1 (second series), stronger effect = lower value
  normalized growth: 1.06
S. cerevisiae deletion strains, locus YLR342W, strain FKS1, stronger effect = lower value
  normalized growth: 1.01
S. cerevisiae deletion strains, locus YLR357W, strain rsc2, stronger effect = lower value
  normalized growth: 1.05
S. cerevisiae deletion strains, locus YLR370C, strain arc18, stronger effect = lower value
  normalized growth: 1.01
S. cerevisiae deletion strains, locus YLR371W, strain rom2, stronger effect = lower value
  normalized growth: 1
S. cerevisiae deletion strains, locus YLR384C, strain iki3, stronger effect = lower value
  normalized growth: 1.01
S. cerevisiae deletion strains, locus YLR418C, strain cdc73, stronger effect = lower value
  normalized growth: 1.01
S. cerevisiae deletion strains, locus YML016C, strain PPZ1, stronger effect = lower value
  normalized growth: 0.991
S. cerevisiae deletion strains, locus YML032C, strain rad52, stronger effect = lower value
  normalized growth: 0.975
S. cerevisiae deletion strains, locus YML120C, strain ndi1, stronger effect = lower value
  normalized growth: 1.01
S. cerevisiae deletion strains, locus YML124C, strain tub3, stronger effect = lower value
  normalized growth: 0.988
S. cerevisiae deletion strains, locus YMR058W, strain fet3, stronger effect = lower value
  normalized growth: 1.03
S. cerevisiae deletion strains, locus YMR078C, strain ctf18, stronger effect = lower value
  normalized growth: 1.01
S. cerevisiae deletion strains, locus YMR125W, strain sto1, stronger effect = lower value
  normalized growth: 1.01
S. cerevisiae deletion strains, locus YMR129W, stronger effect = lower value
  normalized growth: 1.02
S. cerevisiae deletion strains, locus YMR205C, strain PFK2, stronger effect = lower value
  normalized growth: 0.992
S. cerevisiae deletion strains, locus YMR223W, strain ubp8, stronger effect = lower value
  normalized growth: 1.03
S. cerevisiae deletion strains, locus YMR231W, strain pep5, stronger effect = lower value
  normalized growth: 1.02
S. cerevisiae deletion strains, locus YMR263W, strain SAP30, stronger effect = lower value
  normalized growth: 0.982
S. cerevisiae deletion strains, locus YMR307W, strain GAS1, stronger effect = lower value
  normalized growth: 1.09
S. cerevisiae deletion strains, locus YNL067W, strain RPL9B, stronger effect = lower value
  normalized growth: 0.973
S. cerevisiae deletion strains, locus YNL071W, strain lat1, stronger effect = lower value
  normalized growth: 1.02
S. cerevisiae deletion strains, locus YNL128W, strain TEP1, stronger effect = lower value
  normalized growth: 1
S. cerevisiae deletion strains, locus YNL153C, strain GIM3, stronger effect = lower value
  normalized growth: 0.981
S. cerevisiae deletion strains, locus YNL183C, strain NPR1, stronger effect = lower value
  normalized growth: 0.952
S. cerevisiae deletion strains, locus YNL209W, strain ssb2, stronger effect = lower value
  normalized growth: 1
S. cerevisiae deletion strains, locus YNL233W, strain BNI4, stronger effect = lower value
  normalized growth: 0.977
S. cerevisiae deletion strains, locus YNL248C, strain rpa49, stronger effect = lower value
  normalized growth: 1.02
S. cerevisiae deletion strains, locus YNL250W, strain rad50, stronger effect = lower value
  normalized growth: 0.981
S. cerevisiae deletion strains, locus YNL271C, strain bni1, stronger effect = lower value
  normalized growth: 0.986
S. cerevisiae deletion strains, locus YNL298W, strain CLA4, stronger effect = lower value
  normalized growth: 0.985
S. cerevisiae deletion strains, locus YNL307C, strain MCK1, stronger effect = lower value
  normalized growth: 0.98
S. cerevisiae deletion strains, locus YNL322C, strain KRE1 (second series), stronger effect = lower value
  normalized growth: 1.11 [resistant] (active)
S. cerevisiae deletion strains, locus YNL322C, strain KRE1, stronger effect = lower value
  normalized growth: 0.99
S. cerevisiae deletion strains, locus YNR049C, strain mso1, stronger effect = lower value
  normalized growth: 1
S. cerevisiae deletion strains, locus YNR052C, strain pop2, stronger effect = lower value
  normalized growth: 0.996
S. cerevisiae deletion strains, locus YOL006C, strain TOP1, stronger effect = lower value
  normalized growth: 0.953
S. cerevisiae deletion strains, locus YOL012C, strain htz1
  normalized growth: 0.717
S. cerevisiae deletion strains, locus YOL147C, strain pex11, stronger effect = lower value
  normalized growth: 0.99
S. cerevisiae deletion strains, locus YOR001W, strain rrp6, stronger effect = lower value
  normalized growth: 1.02
S. cerevisiae deletion strains, locus YOR061W, strain CKA2, stronger effect = lower value
  normalized growth: 0.999
S. cerevisiae deletion strains, locus YOR069W, strain VPS5, stronger effect = lower value
  normalized growth: 0.996
S. cerevisiae deletion strains, locus YOR070C, strain gyp1, stronger effect = lower value
  normalized growth: 1.02
S. cerevisiae deletion strains, locus YOR080W, strain dia2, stronger effect = lower value
  normalized growth: 1.02
S. cerevisiae deletion strains, locus YOR083W, strain WHI5, stronger effect = lower value
  normalized growth: 1.01
S. cerevisiae deletion strains, locus YOR106W, strain vam3, stronger effect = lower value
  normalized growth: 0.988
S. cerevisiae deletion strains, locus YOR136W, strain idh2, stronger effect = lower value
  normalized growth: 1.01
S. cerevisiae deletion strains, locus YOR144C, strain elg1, stronger effect = lower value
  normalized growth: 0.994
S. cerevisiae deletion strains, locus YOR184W, strain ser1, stronger effect = lower value
  normalized growth: 0.989
S. cerevisiae deletion strains, locus YOR231W, strain MKK1, stronger effect = lower value
  normalized growth: 0.979
S. cerevisiae deletion strains, locus YOR265W, strain rbl2, stronger effect = lower value
  normalized growth: 1.01
S. cerevisiae deletion strains, locus YOR270C, strain vph1, stronger effect = lower value
  normalized growth: 1.04
S. cerevisiae deletion strains, locus YOR290C, strain snf2, stronger effect = lower value
  normalized growth: 1.01
S. cerevisiae deletion strains, locus YOR316C, strain cot1, stronger effect = lower value
  normalized growth: 0.985
S. cerevisiae deletion strains, locus YPL051W, strain arl3, stronger effect = lower value
  normalized growth: 1.02
S. cerevisiae deletion strains, locus YPL055C, strain LGE1, stronger effect = lower value
  normalized growth: 1.01
S. cerevisiae deletion strains, locus YPL078C, strain atp4, stronger effect = lower value
  normalized growth: 1.02
S. cerevisiae deletion strains, locus YPL106C, strain sse1, stronger effect = lower value
  normalized growth: 0.998
S. cerevisiae deletion strains, locus YPL240C, strain hsp82, stronger effect = lower value
  normalized growth: 1.01
S. cerevisiae deletion strains, locus YPL241C, strain CIN2, stronger effect = lower value
  normalized growth: 1
S. cerevisiae deletion strains, locus YPL256C, strain CLN2, stronger effect = lower value
  normalized growth: 0.948
S. cerevisiae deletion strains, locus YPR119W, strain clb2, stronger effect = lower value
  normalized growth: 0.99
S. cerevisiae deletion strains, locus YPR141C, strain kar3, stronger effect = lower value
  normalized growth: 0.985
S. cerevisiae deletion strains, locus YPR163C, strain tif3, stronger effect = lower value
  normalized growth: 0.99
S. cerevisiae deletion strains, locus YPR167C, strain met16, stronger effect = lower value
  normalized growth: 0.989
S. cerevisiae deletion strains, strain wtn01, stronger effect = lower value
  normalized growth: 0.989
S. cerevisiae strains, strain wild type, stronger effect = lower value
  normalized growth: 1.01
